Measurements taken from PubChem BioAssay (NCI).
About 83,000 compounds went through this panel and 20% of them were active in at least one assay; those are over-represented in the sample as a whole.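 Method: cells in 96-well plates; compound added at one concentration; 48 h incubation; percent growth measured; values under 10 scored active.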 Active and inactive are the calls of the source.

Columns and labels:
Test in all cases: NCI-60 one-dose screen, 48 h (100 = growth as untreated, 0 = no growth, -100 = all killed)
Conditions in all cases: 10 µM unless noted
T-47D breast = tested on: T-47D breast
BT-549 breast = tested on: BT-549 breast
MDA-MB-435 melanoma = tested on: MDA-MB-435 melanoma
SW-620 colon = tested on: SW-620 colon
MCF7 breast = tested on: MCF7 breast
HCT-116 colon = tested on: HCT-116 colon
HCC-2998 colon = tested on: HCC-2998 colon
KM12 colon = tested on: KM12 colon

Measured: growth

COc1ccc(-n2nnnc2-c2cn[nH]c2C(F)(F)F)cc1
inactive: T-47D breast 77.8% | BT-549 breast 85.5% | MDA-MB-435 melanoma 98.1% | SW-620 colon 94.6% | MCF7 breast 111% | HCT-116 colon 97% | HCC-2998 colon 78.9% | KM12 colon 101%

CCOc1ccc2nc3ccc(Cl)cc3nc2c1
inactive: T-47D breast 80.6% | BT-549 breast 90.7% | MDA-MB-435 melanoma 107% | SW-620 colon 91% | MCF7 breast 92.3% | HCT-116 colon 88.1% | HCC-2998 colon 70.5% | KM12 colon 94.5%

COc1ccc(Cn2cc3c(c2-c2ccccc2)CCc2cnoc2-3)cc1N
active: MDA-MB-435 melanoma -27.9% | HCT-116 colon 9.53% | HCC-2998 colon -1.21% | KM12 colon 6.52%
inactive: T-47D breast 37.2% | BT-549 breast 36.2% | SW-620 colon 23.5% | MCF7 breast 16%

CC(C)C(=O)c1ccc(Cl)s1
inactive: T-47D breast 90.4% | BT-549 breast 104% | MDA-MB-435 melanoma 106% | SW-620 colon 107% | MCF7 breast 88.9% | HCT-116 colon 97% | HCC-2998 colon 99.7% | KM12 colon 100%

Cc1c(Cc2ccccc2)c(=O)oc2c(C)c(OCc3n[nH]c(=S)o3)ccc12
active: SW-620 colon -7.67% | HCT-116 colon 6.37%
inactive: T-47D breast 53.1% | BT-549 breast 96.9% | MDA-MB-435 melanoma 61.5% | MCF7 breast 14.5% | HCC-2998 colon 94.9% | KM12 colon 43.1%

N=C(c1ccccc1)N(Cc1ccccc1)Cc1ccccc1
inactive: T-47D breast 94.8% | BT-549 breast 93.2% | MDA-MB-435 melanoma 77.6% | SW-620 colon 89.4% | MCF7 breast 87.5% | HCT-116 colon 57.3% | HCC-2998 colon 106% | KM12 colon 101%

CN(CCC#N)c1ccc(/C=C(\C#N)c2cccc(C(F)(F)F)c2)cc1
active: MDA-MB-435 melanoma 1.34%
inactive: T-47D breast 56.7% | BT-549 breast 60.1% | SW-620 colon 40.4% | MCF7 breast 34.2% | HCT-116 colon 57.6% | HCC-2998 colon 78.5% | KM12 colon 38.5%

CCOC(=O)c1c(C)oc2ncnc(Nc3ccc(NC(=O)Nc4ccc(CC)cc4)cc3)c12
inactive: T-47D breast 78.3% | BT-549 breast 84.5% | MDA-MB-435 melanoma 102% | SW-620 colon 113% | MCF7 breast 94.9% | HCT-116 colon 78.8% | HCC-2998 colon 114% | KM12 colon 103%

CCCCCCCCCCC(C[N+](C)(C)C/C=C/c1ccccc1)C(O)c1ccccc1 (stereo not drawn)
active: BT-549 breast -6.83% | MDA-MB-435 melanoma -66% | SW-620 colon 2.5% | MCF7 breast -66.9% | HCT-116 colon -87.7% | HCC-2998 colon 7.77% | KM12 colon -97.5%
inactive: T-47D breast 10.3%

FC(F)(F)c1cccc(-c2[nH]ncc2-c2nnnn2-c2ccccc2)c1
active: MDA-MB-435 melanoma -7.25%
inactive: T-47D breast 44.9% | BT-549 breast 42.8% | SW-620 colon 16.5% | MCF7 breast 24.1% | HCT-116 colon 20.7% | HCC-2998 colon 31.1% | KM12 colon 23.9%

C=CCN(C)C
inactive: T-47D breast 117% | BT-549 breast 101% | MDA-MB-435 melanoma 97.1% | SW-620 colon 105% | MCF7 breast 101% | HCT-116 colon 105% | HCC-2998 colon 110% | KM12 colon 108%

O=C(/C=C/c1cccc(O)c1)c1cccc(-n2cc(-c3ccc(Cl)cc3)[nH]c2=O)c1
active: T-47D breast -0.126% | BT-549 breast -42.5% | MDA-MB-435 melanoma -9.55% | SW-620 colon -75.4% | MCF7 breast -8.69% | HCT-116 colon -85.2% | HCC-2998 colon -64.4% | KM12 colon -73.3%

CC(=O)CCS(=O)c1ccccc1 (stereo not drawn)
inactive: T-47D breast 100% | BT-549 breast 119% | MDA-MB-435 melanoma 111% | SW-620 colon 98% | MCF7 breast 91.6% | HCT-116 colon 102% | HCC-2998 colon 91.7% | KM12 colon 97.9%

CN1NC(c2ccccc2)NN(C)C1=O
inactive: T-47D breast 95.7% | BT-549 breast 109% | MDA-MB-435 melanoma 102% | SW-620 colon 91.1% | MCF7 breast 96.3% | HCT-116 colon 101% | HCC-2998 colon 103% | KM12 colon 118%

O=C(O)c1ccc(Br)nc1
inactive: T-47D breast 99.1% | BT-549 breast 106% | MDA-MB-435 melanoma 103% | SW-620 colon 97.1% | MCF7 breast 93.8% | HCT-116 colon 98% | HCC-2998 colon 104% | KM12 colon 107%

Nc1nc2c(c3cnccc13)C(c1cccc(Cl)c1)Cc1cnccc1-2 (stereo not drawn)
inactive: T-47D breast 47.9% | SW-620 colon 24.2% | MCF7 breast 11.1% | HCC-2998 colon 41.7% | KM12 colon 13.7%
active: BT-549 breast -12% | MDA-MB-435 melanoma -22.9% | HCT-116 colon 6.83%
